Not all results are given here.
aSyn 5UTR act = Activators via SNCA 5'UTR binding, MLPCN. alpha-synuclein 5'UTR reporter, activators screen. activity score, % (tested at 7.5 µM), hits read low. 7.1% of 300,000 active. AID 1814, 2009; in the data active = activity score below about -60%
Each line names hits and unclear results; the compound was inactive in the other large screens.

CC(C)c1ccc(C2C3CSCC=C3C(C#N)=C(N)C2(C#N)C#N)cc1 (centres undefined)	aSyn 5UTR act -84
Cc1ccc(C2C=NN(c3ccccc3)C2=O)cc1 (centres undefined)	aSyn 5UTR act -64
O=C1c2ccccc2CN1CCSC(=S)N1CCSCC1	aSyn 5UTR act -109
Cn1/c(=N/N=C/c2ccc(N3CCOCC3)cc2)sc2ccccc21	aSyn 5UTR act -65
CC(C)CC(NC(=O)CNC(=O)C1O[C@@H]2OC(C)(C)O[C@@H]2[C@H]2OC(C)(C)O[C@@H]12)C(=O)O (some centres undefined)	aSyn 5UTR act -84.4
O=C(NCCc1ccccc1)C(=O)c1c[nH]c2ccccc12	aSyn 5UTR act -199.5
NC(N)=NS(=O)(=O)c1ccc(N/C=C/C(=O)c2ccc(Cl)c(Cl)c2)cc1	aSyn 5UTR act -119
CN(C)CCCN(C(=O)c1cccs1)c1nc2cc3c(cc2s1)OCO3	aSyn 5UTR act -158
COc1ccc(-c2cc(C(=O)N3CCN(c4ccccc4)CC3)no2)cc1	aSyn 5UTR act -156
Fc1ccc(/C=N/NC(=S)Nc2ccc(Cl)cc2)cc1F	aSyn 5UTR act -132
O=C(COc1ccc2c(c1)OCO2)Nc1ccccc1C(F)(F)F	aSyn 5UTR act -114
S=C1NC(c2ccccc2)=NCN1c1ccccc1	aSyn 5UTR act -66
Cc1cccc(C(=O)n2c(=S)nc3ccccn32)c1	aSyn 5UTR act -102
NNc1nc(-c2ccccc2Cl)nc2sc3c(c12)CCCC3	aSyn 5UTR act -200.0
O=C1C=CCC(/C=C/c2ccccc2)O1 (centres undefined)	aSyn 5UTR act -104
[O-][n+]1onc2c1CCc1c-2nn(-c2ccccc2Cl)[n+]1[O-]	aSyn 5UTR act -154.9
CC1CCN(c2oc(-c3ccc(F)cc3)nc2C#N)CC1	aSyn 5UTR act -67
Cc1ccc2nc(NC(=O)c3ccccn3)sc2c1	none
O=C(Nc1ccc2c(c1)OCCO2)C1CCN(C(=O)c2ccc(F)cc2)CC1	aSyn 5UTR act -84.5
COc1ccc(/C=C2\SC(=O)N(CCNC(=O)C3=COCCO3)C2=O)cc1	aSyn 5UTR act -128.9
CC(=O)c1ccc(OCc2cc(C(=O)N3CCOCC3)no2)cc1	aSyn 5UTR act -154
COC(=O)c1nn(-c2ccc3c(c2)CCN3C(C)=O)cc1O	none
O=C(OCc1ccccc1)c1ccc2c(c1)-c1ccccc1C2=O	aSyn 5UTR act -194
O=C(NCC1CCOCC1)c1ccc2nc(Cc3cccc(Cl)c3)oc2c1	aSyn 5UTR act -79.4
O=C(c1cc(-c2cccc(Cl)c2)on1)N1CCOCC1	aSyn 5UTR act -171
C=CC[C@]12CC=CC(=O)[C@@]1(O)O[C@H](c1ccc(OC)c(OC)c1)[C@H]2C	aSyn 5UTR act -94
COc1ccc(-c2cn3c(C)c(C(=O)NC(C)C)sc3n2)cc1	aSyn 5UTR act -78
CCOC(=O)c1c(-c2ccccc2)nc2ccc(C)cn12	aSyn 5UTR act -165.9
CC(C)(C)C(=O)Nc1nnc(CCc2ccccc2)s1	aSyn 5UTR act -126
CN1C(=C2C(=O)OC(C)(C)OC2=O)Sc2ccccc21	aSyn 5UTR act -78.5
CCOC(=O)Cc1c(C)nc2c(-c3ccccc3)cnn2c1C	aSyn 5UTR act -70.3
O=C(Nc1cccnc1)C1CCN(S(=O)(=O)c2cccs2)CC1	aSyn 5UTR act -108
Cc1cc(NCC2CCCCC2)nc2ccccc12	aSyn 5UTR act -68.8
Cc1nnc(NC(=O)C2COc3ccccc3O2)s1 (centres undefined)	aSyn 5UTR act -118
NS(=O)(=O)c1cccc(NC(=O)Nc2ccc(Cl)cc2)c1	aSyn 5UTR act -91.9
CC(C)(C)c1ccc(C(=O)Nc2ccc(CN3CCS(=O)(=O)CC3)cc2)cc1	aSyn 5UTR act -68
COc1ccc(NC(=O)c2csc(Cc3ccccc3)n2)cc1	aSyn 5UTR act -110
CCN(CC)CCSc1nnc2c3ccccc3n(CCc3ccccc3)c2n1	aSyn 5UTR act -105.6
COc1cc2[nH]c(C(=O)Nc3ccc(F)cc3)cc2c(OC)c1OC	aSyn 5UTR act -229
Cc1nn2c(N)c(-c3ccccc3)cnc2c1-c1ccccc1	aSyn 5UTR act -131.2
CN1CCC(=O)N([C@H](CSc2ccc(Br)cc2)c2ccccc2)CC1	aSyn 5UTR act -103.6
COC(=O)c1cn[nH]c1NC(=S)Nc1ccc(C)cc1Cl	aSyn 5UTR act -127
CCCNC(=O)c1cc(-c2ccc(Br)cc2)on1	aSyn 5UTR act -85
COc1ccc(-c2ccc(SCC(=O)c3cccs3)nn2)cc1	aSyn 5UTR act -94
CCOC(=O)CNc1c(-c2ccc(O)cc2)nc2ccc(Cl)cn12	aSyn 5UTR act -68
Cc1cc(-c2csc(NC(=O)c3cccc(S(=O)(=O)N(C)C)c3)n2)c(C)n1-c1ccccc1	aSyn 5UTR act -83
CCOC(=O)Nc1cc(Br)c2c(c1)OCCO2	aSyn 5UTR act -68
Cc1ccc2c(Cl)c(C(=O)NCC3CCCO3)sc2c1 (centres undefined)	aSyn 5UTR act -137.3
CC(=O)c1cc(-c2ccccc2)n(CC(=O)NC2CCCC2)c1C	aSyn 5UTR act -65
CN(CCc1ccccc1)C(=O)c1cc(COc2ccc(F)cc2Cl)on1	aSyn 5UTR act -82
CCCCN(CC)S(=O)(=O)c1ccc(C(=O)Nc2nnc(-c3ccccc3Cl)o2)cc1	none
CC(=O)OCC(=O)N1N=C(c2ccc3ccccc3c2)CC1c1ccccc1 (centres undefined)	aSyn 5UTR act -106.2
Fc1ccccc1NC(=S)Nc1ccc(Br)cc1	aSyn 5UTR act -73.6
COc1ccc(OCc2cc(C(=O)N(C)CC3CCCCO3)no2)c(Cl)c1 (centres undefined)	aSyn 5UTR act -70.5
CC(C)n1nnnc1SCC(=O)c1ccc2c(c1)OCCO2	aSyn 5UTR act -145
O=C(N/N=C/c1ccc(N2CCOCC2)cc1)c1cccs1	aSyn 5UTR act -178.6
O=C(Nc1nc2ccccc2s1)c1ccccc1[N+](=O)[O-]	aSyn 5UTR act -152.6
CC(C)c1ccc(/C=N/NC(=O)c2cccc(Cl)c2)cc1	aSyn 5UTR act -238
Cc1ccccc1Cn1cc(NC(=O)c2nc3ncccn3n2)cn1	aSyn 5UTR act -94.7
CCCNC(=O)Cn1nc([N+](=O)[O-])c([N+](=O)[O-])c1C	aSyn 5UTR act -77.2
CCCCCCN1C=CC(=C2C(=O)c3ccccc3C2=O)C=C1	none
Oc1csc(Cc2nc(-c3ccc4ccccc4c3)cs2)n1	aSyn 5UTR act -236
CN1CCN(c2ccc(NC(=O)COc3ccccc3)cc2Cl)CC1	aSyn 5UTR act -192
Cc1ccsc1/C=N/NC(=O)c1cc(-c2ccncc2)nc2ccccc12	none
CCC(CC)c1nnc(NC(=O)C2COc3ccccc3O2)s1 (centres undefined)	aSyn 5UTR act -72
COc1ccc(/C=C/c2n[nH]c(=O)c(C#N)c2C)cc1	aSyn 5UTR act -70.7
C/C(=N\NC(=O)c1cccc([N+](=O)[O-])c1)c1cccs1	aSyn 5UTR act -81
Cc1ccc(-c2noc(C3CCCCC3)n2)cc1	aSyn 5UTR act -187
O=C1NCCN/C1=C\C(=O)c1cccc(Br)c1	aSyn 5UTR act -62
N#CC1(NC(=O)Cn2ncc(Cl)c(Cl)c2=O)CCCCC1	aSyn 5UTR act -206
O=c1[nH]c(/C(Cl)=C/c2cc(Cl)ccc2O)nc2cc(Cl)ccc12	aSyn 5UTR act -90
Cc1ccc(NC(=O)NCC(c2ccccc2)N(C)C)cc1 (centres undefined)	aSyn 5UTR act -107
CCCCn1c(-c2ccccc2)cnc1SCC(=O)NCCc1ccc(OC)c(OC)c1	aSyn 5UTR act -136
Nc1c(C(=O)c2ccc(F)cc2)oc2ccccc12	aSyn 5UTR act -137.4
Cc1ccc(C(=O)NCCc2ccccc2)cc1	none
N=c1n(N)c2ccccc2n1CC(=O)c1ccc(Br)cc1	aSyn 5UTR act -109
O=C(Nc1ccc(F)cc1)c1csc(Cc2ccccc2)n1	aSyn 5UTR act -110
O=C(CC1CCCC1)Nc1nc2ccccc2[nH]1	aSyn 5UTR act -123
Cc1cc(C)cc(NC(=S)N=Nc2c(O)n(C)c3ccc(S(=O)(=O)N4CCOCC4)cc23)c1	none
Cc1ccc(C)c(OCc2cc(C(=O)N3CC[C@H](O)C3)no2)c1	aSyn 5UTR act -127
NC(=O)C1CCN(c2ccc3c(c2)S(=O)(=O)c2ccccc2C3=O)CC1	aSyn 5UTR act -63
O=C(Cc1ccccc1)c1nc2ccccc2s1	aSyn 5UTR act -216
O=C(COc1ncnc2cc(Cl)ccc12)c1ccccc1	aSyn 5UTR act -62
COc1cccc(NC(=O)Nc2ccccc2SC)c1	aSyn 5UTR act -71.6
COc1cccc(-c2cc(C(=O)NC3CCCCC3)no2)c1	aSyn 5UTR act -202
O=c1[nH]c(Nc2ccc(F)cc2)cc2ccccc12	aSyn 5UTR act -75.2

Assay outcomes deposited in PubChem BioAssay by Broad Institute.
